Screening results from PubChem BioAssay.
Sampled rows, rich in hits. Any-hit rate of the full collection: about 2.7%.
aDG glyco act: increases alpha dystroglycan glycosylation; Pro5-aDG cells, alpha-DG glycosylation AlphaScreen (IIH6); 0% Pro5, 100% B10-LARGE cell signal; activation, % at 10 µM; 360,000 tested, 0.22% active;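 active = activation of at least 8% versus controls, or a plate z-score of at least 8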;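 note: Pro5 are CHO cells carrying HIG-tagged alpha-DG that lacks glycosylation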
NadD inh: blocks S. aureus nicotinate mononucleotide adenylyltransferase | purified NadD enzyme, colorimetric absorbance read-out | inhibition, % at 20 µM | 360,000 tested, 0.78% active | AID 602399; in the data active = inhibition above about 26%
H9c2 TAG inh: inhibitors of triacylglycerol accumulation; H9c2 cells, Nile Red lipid (TAG) fluorescence; cells loaded with 200 µM oleic acid; inhibition, % at 12.5 µM; 230,000 tested, 0.66% active; AID 651582;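 active = pattern-corrected inhibition of lipid staining of at least 50% with the nuclear-stain viability signal not falling by more than 50%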
MPTP block: permeability transition pore inhibition; inhibition, % at 10 µM; isolated mouse mitochondria, Ca2+ swelling absorbance, 30 min; 360,000 tested, 1.4% active; AID 602449;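 active = inhibition of 50% or more, scaled per plate between neutral and stimulator controls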
MPTP counter: mitochondrial membrane potential, counter-screen | AID 624504 | shares compounds with MPTP block | isolated mitochondria, Rhodamine 123 fluorescence | 5,000 tested, 78% active | inhibition, % at 10 µM; in the data active = inhibition above about 22%
MPTP swell DR: MPTP inhibition, dose response swelling confirmation; shares compounds with MPTP block; isolated mitochondria swelling, absorbance; IC50, µM; 780 tested, 58% active; AID 651561; in the data active = IC50 below about 20 µM
MPTP counter DR: MPTP inhibitor counter-screen activity, dose response; shares compounds with MPTP block; isolated mitochondria counterscreen, fluorescence read-out; IC50, µM; 780 tested, 49% active; in the data active = IC50 below about 80 µM
Large screens that a line does not name were inactive (follow-up assays come after a bar, where shown); ! = not active in a repeat.

CN1CCCC(CN2c3ccccc3Sc3ccccc32)C1 (configuration not stated)	MPTP block 81.7 | MPTP counter inactive
Cc1sc2nc(CSC(C)C(=O)NC3(C#N)CCCCC3)[nH]c(=O)c2c1C (configuration not stated)	none
Cc1[nH]n(-c2ccccc2)c(=O)c1N=Nc1c(O)cc(S(=O)(=O)N(C)C)c2ccccc12	NadD inh 56, MPTP block 81 | MPTP counter 42
c1ccc2c(N3CCCCC3)ncnc2c1	none
CCOC(=O)c1c(C)nc2cc(C)ccn12	none (no result: H9c2 TAG inh)
CCOc1ccc(CSCCNC(=S)Nc2ccc(OC)cc2)cc1	none
O=C(N/N=C/c1c(O)ccc2ccccc12)c1cccc(C(F)(F)F)c1	MPTP block 98.9 (no result: H9c2 TAG inh) | MPTP counter 42.3
Cc1ccccc1NS(=O)(=O)c1cc(C(=O)Nc2cccc([N+](=O)[O-])c2)ccc1C	MPTP block 98 (no result: H9c2 TAG inh) | MPTP counter 78
CCc1nc2ccc(C(=O)NCc3cccs3)cn2c1N(C)Cc1nccs1	none
COc1cccc(OCC(=O)NNC(=S)Nc2ccc(Cl)cc2Cl)c1	MPTP block 68 | MPTP counter 99
O=C(Nc1ccc(Cl)cc1)OCc1ccccn1	MPTP block 91 | MPTP counter 85
O=[N+]([O-])c1cc2c(c([N+](=O)[O-])c1)Nc1ccccc1O2	MPTP block 55 | MPTP counter 61
CCc1cc(C(=O)Cc2ccc(F)cc2)c(O)cc1O	MPTP block 67.8 (no result: H9c2 TAG inh) | MPTP counter 68.4
COc1ccc(CCN2CCC(Nc3nc4ccccc4n3Cc3ccc(F)cc3)CC2)cc1	MPTP block 83.0 | MPTP counter inactive
Cc1nnc(SCC(=O)Nc2nsc(-c3ccccc3)n2)s1	none (no result: H9c2 TAG inh)
S=C(NCCSCc1ccccc1Cl)Nc1ccccc1	MPTP block 81.6 | MPTP counter 104.1
CCn1cc(CNC(=O)c2cc(COc3ccc(F)cc3Cl)on2)cn1	none
Cn1nc(C(F)(F)F)c(-c2ccc(F)cc2)c1NC(=O)Nc1ccc(F)cc1	MPTP block 74 | MPTP counter 89
Nc1nc2c(ncn2[C@@H]2O[C@H](CNCc3cnc(N4CCOCC4)nc3)[C@@H](O)[C@H]2O)c(=O)[nH]1	none (no result: H9c2 TAG inh)
O=C(Cc1ccc(Cl)cc1)Nc1ccc2oc(=O)ccc2c1	none
CCN(CC)c1ccc(/C=C2/C(=O)c3ccc(C(=O)O)cc3C2=O)cc1	MPTP block 71.8 (no result: H9c2 TAG inh) | MPTP counter inactive
N#Cc1ccc(NC(=O)N2CCC(c3nc4c(nnn4Cc4cccc(Cl)c4)c(=O)[nH]3)CC2)cc1	MPTP block 55.6 (no result: H9c2 TAG inh) | MPTP counter 28.1
CCCOc1ccc(C2C(C(=O)/C=C/c3ccco3)=C(O)C(=O)N2CCN2CCOCC2)cc1OC (configuration not stated)	none
CCc1nc2ccc(C(=O)NCCCN3CCCC3=O)cn2c1N(C)C(=O)C1CCCCC1	none
Cc1cc(C)c(NC(=O)/C(C#N)=C/c2ccc(OCc3ccc(F)cc3)cc2)c(C)c1	MPTP block 85.3 (no result: H9c2 TAG inh) | MPTP counter 22.0
CC(C)Nc1ccc(Nc2ccnc3cc4ccccc4cc23)cc1	MPTP block 68 | MPTP counter 70
O=C(Nc1cc(C(F)(F)F)cc(C(F)(F)F)c1)c1ccc(Cn2cc(C(F)(F)F)ccc2=O)cc1	MPTP block 72.3 (no result: H9c2 TAG inh) | MPTP counter 24.9
Oc1cccc2c(NC(=S)Nc3ccc(SC(F)F)cc3)cccc12	MPTP block 87.6 (no result: H9c2 TAG inh) | MPTP counter 88.1
O=C(NCC(c1cccs1)N1CCOCC1)c1ccccc1NS(=O)(=O)c1cccc([N+](=O)[O-])c1 (configuration not stated)	none (no result: H9c2 TAG inh)
C=CC(=O)Nc1cccc(Oc2ccnc(Nc3ccc(N4CCN(C)CC4)cc3)n2)c1	none
CCCCNC(=S)Nc1ccc(-c2nc3ccc(C)cc3s2)cc1	MPTP block 88.1 | MPTP counter 86.5
COCCNCCCCOc1ccccc1-c1ccccc1	none (no result: H9c2 TAG inh)
FC(F)(F)c1cccc(OCC2CNC(=S)O2)c1 (configuration not stated)	none (no result: H9c2 TAG inh)
COc1ccc(N2CC(NC(=O)N3CCN(C(=O)c4ccco4)CC3)CC2=O)cc1OC (configuration not stated)	none
Cc1cc(C(=O)COC(=O)c2ccc(N)c([N+](=O)[O-])c2)c(C)n1-c1ccc2c(c1)OCO2	none (no result: H9c2 TAG inh)
COc1ccc(S(=O)(=O)Nc2cccc(-c3ccc(N4CCCCCC4)nn3)c2)cc1OC	none (no result: H9c2 TAG inh)
O=C(O)c1ccccc1-c1c2cc(I)c(=O)c(I)c-2oc2c(I)c(O)c(I)cc12	NadD inh 28!, MPTP block 79 | MPTP counter inactive
CCC(CO)NCc1ccc(OCC(=O)Nc2cccc(C(F)(F)F)c2)c(OC)c1 (configuration not stated)	MPTP block 58.3 (no result: H9c2 TAG inh) | MPTP counter inactive | MPTP swell DR 17.2 | MPTP counter DR inactive
O=C(CSc1nncs1)Nc1ccc2c(c1)OCO2	none
CC(C)c1ccc(S(=O)(=O)c2n[nH]n3c2nc(=O)c2ccccc23)cc1	MPTP block 58 (no result: H9c2 TAG inh) | MPTP counter 60
CCCCCCCCN1C(=O)[C@H](CC(=O)NCC2CCCCC2)C[C@@]2(C(=O)OC)CCCCC=C12	none (no result: H9c2 TAG inh)
CC(C(=O)NC1CCCC1)n1c(-c2ccccn2)nc2ccccc21 (configuration not stated)	none (no result: NadD inh, H9c2 TAG inh)
Cc1ccccc1-c1nc(CN2CCC(C(=O)NC3CCCCC3)CC2)c(C)o1	none (no result: H9c2 TAG inh)
CC(C)(C)n1nnnc1C(c1cc2ccccc2o1)N1CCCCC1 (configuration not stated)	none (no result: H9c2 TAG inh)
COc1ccc(Cc2c(-c3cccc(Cl)c3)nc3c(C)cc(Br)cn23)c(C)c1	none (no result: H9c2 TAG inh)
O=C(CSc1ccc([N+](=O)[O-])cn1)Nc1ccc2[nH]c(=O)[nH]c2c1	none (no result: H9c2 TAG inh)
CCOc1cc(OCC)cc(C(=O)N2CCC[C@H]2C(=O)N2CCC[C@H]2C(=O)NCc2cccc(OC)c2)c1	none (no result: H9c2 TAG inh)
CCOC(=O)c1ccc(NC(=S)NCc2ccc(F)cc2)cc1	MPTP block 88 | MPTP counter 82
CN(C(=O)Cn1cnc2sccc2c1=O)C1CCCCC1	none
CCOc1cc(/C=C2\SC(=O)N(CC(=O)Nc3ccccc3F)C2=O)cc([N+](=O)[O-])c1O	none (no result: H9c2 TAG inh)
CC1Sc2ccc(S(=O)(=O)N3CCC(C(=O)Nc4ccc(Cl)cc4)CC3)cc2NC1=O (configuration not stated)	MPTP block 98.7 (no result: H9c2 TAG inh) | MPTP counter 99.8
COc1ccc(CNC(=O)COc2cc3c(c4oc(=O)cc(C)c24)CCC(C)(C)O3)c(OC)c1	none (no result: H9c2 TAG inh)
O=C1CC(N2CCN(S(=O)(=O)c3ccc([N+](=O)[O-])cc3)CC2)C(=O)N1c1ccccc1F (configuration not stated)	none
CN1CCCN(C(c2ccccc2)c2ccc(Cl)cc2)CC1 (configuration not stated)	MPTP block 99.2 | MPTP counter inactive
